# Results filed as inconclusive are left out. A call without a number means that no potency is given here. Activity calls are given as the source filed them. Calls follow the shape of the dose curve; as a rule, active = well fitted curve in the direction sought with a large enough effect; inconclusive = small, poorly fitted or top-dose-only effect, or another doubt; inactive = no such curve, though single readings can be large; an effect the other way counts as inactive or inconclusive.
# What was measured:
# Furin (Homo sapiens) = Furin (Homo sapiens) (UniProt P09958); test: Furin counterscreen qHTS for Zika virus inhibitors (AID 1347149); also: nearly all actives have a fitted effect of over 70% in size; also: potency is read from the fitted curve at half-maximal effect
# Furin (Homo sapiens), sequence (P09958 whole entry, looked up): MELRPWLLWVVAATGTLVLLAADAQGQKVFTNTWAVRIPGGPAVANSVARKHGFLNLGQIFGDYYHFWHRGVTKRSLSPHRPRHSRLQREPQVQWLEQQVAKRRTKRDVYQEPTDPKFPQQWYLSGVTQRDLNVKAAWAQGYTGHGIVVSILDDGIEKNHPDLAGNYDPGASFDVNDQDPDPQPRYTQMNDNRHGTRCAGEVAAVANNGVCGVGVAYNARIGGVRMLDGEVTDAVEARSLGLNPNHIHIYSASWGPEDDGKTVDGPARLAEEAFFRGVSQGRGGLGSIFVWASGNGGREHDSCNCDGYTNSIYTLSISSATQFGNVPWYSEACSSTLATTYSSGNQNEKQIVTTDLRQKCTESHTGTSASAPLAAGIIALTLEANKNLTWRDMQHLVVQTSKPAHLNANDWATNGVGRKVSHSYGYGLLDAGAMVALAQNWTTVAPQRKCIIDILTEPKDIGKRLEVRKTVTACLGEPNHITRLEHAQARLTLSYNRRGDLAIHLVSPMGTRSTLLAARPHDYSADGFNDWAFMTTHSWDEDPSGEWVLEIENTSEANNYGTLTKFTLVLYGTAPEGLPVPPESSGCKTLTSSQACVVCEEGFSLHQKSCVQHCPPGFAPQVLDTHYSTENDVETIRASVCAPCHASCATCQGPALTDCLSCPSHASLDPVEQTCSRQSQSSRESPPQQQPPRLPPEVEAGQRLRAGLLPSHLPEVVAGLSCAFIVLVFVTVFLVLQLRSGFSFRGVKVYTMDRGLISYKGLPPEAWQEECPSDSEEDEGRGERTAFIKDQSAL
# Procedure, shortened: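 Counterscreen measures cleavage of 2 microM BOC-RVRR-AMC, below its ~15 microM Km, by 5 nM full-length human furin at pH 7.0 after a 15-min compound preincubation. Inhibition derives from the 15-min fluorescence increase at 37C.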
# [1] = test system: Zika virus NS2B-NS3 protease; test: Primary screen GU AMC qHTS for Zika virus inhibitors (AID 1347154); also: nearly all actives have a fitted effect of over 70% in size; also: potency is read from the fitted curve at half-maximal effect
# Procedure, shortened: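 Unlinked Zika NS2B hydrophilic domain–NS3 protease complex at 25 nM in 10 mM Tris-HCl pH 8.0, 0.01% Tween 20, with an AMC peptide substrate. Fluorescence change (340/450 nm) over 15 min at room temperature, normalized to controls, fitted to 4-parameter Hill.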
# [2] = Confirmatory screen GU Rhodamine qHTS for Zika virus inhibitors qHTS (AID 1347157); also: nearly all actives have a fitted effect of over 70% in size
# Procedure, shortened: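 Buffer 10 mM Tris-HCl pH 8.0, 0.01% Tween 20. Unlinked protease 25 nM; compound preincubation 15 min, RT, protected from light. Substrate Rhod110, 1.5 microM; ~15% conversion in 15 min.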
# [3] = Confirmatory screen NINDS Rhodamine qHTS for Zika virus inhibitors (AID 1347161);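 also: purified Zika NS2B-NS3 protease with linked NS2B cofactor domain and Rhodamine110 peptide substrate; series mostly up to about 110 µM; nearly all actives have a fitted effect of over 60% in size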
# Procedure, shortened: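 Single-chain NS2B-NS3 protease, 25 nM, pH 8.0; compounds preincubated 15 min. Activity: Rhodamine110 release from 1.5 microM substrate over 15 min, room temperature, data fitted to 4-parameter Hill.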
# [4] = Tertiary RLuc qRT-PCR qHTS assay for Zika virus inhibitors (AID 1347169); also: nearly all actives have a fitted effect of over 55% in size; also: potency is read from the fitted curve at half-maximal effect
# Procedure, shortened: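 Vero, 1,000 cells/well, o/n 37 C; cpd pinned in DMSO; ZIKV-RLuc Cambodian, MOI 1-2, 48-72 h 37 C; live-cell RLuc substrate, lum read at 1-1.5 h.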
# [5] = Primary qHTS for small molecule stabilizers of the endoplasmic reticulum resident proteome: Secreted ER Calcium Modulated Protein (SERCaMP) assay (AID 1508630)
# Procedure, shortened: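 The SH-SY5Y reporter protocol was run at 3 concentrations up to 38.3 uM (primary) or 11 concentrations (follow-up): 16 h compound, 100 nM thapsigargin for 4 h, then extracellular luciferase luminescence.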
# [6] = test system: Zika virus NS2B-NS3 protease (linked construct); test: Confirmatory screen NINDS AMC qHTS for Zika virus inhibitors (AID 1347152);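 also: AMC fluorescence gain from cleaved Bz-Nle-KRR-AMC substrate over 15 min; top concentration of the series differs between compounds; nearly all actives have a fitted effect of over 70% in size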
# Procedure, shortened: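 Enzyme (1 nM, linked construct) was preincubated with compound for 15 minutes at room temperature in 10 mM Tris-HCl pH 8.0 with 0.01% Tween 20. Bz-Nle-Lys-Arg-Arg-AMC was then added to 10 microM, and AMC fluorescence was recorded immediately and after 15 minutes.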
# [7] = ZIKV-mCherry secondary qHTS for Zika virus inhibitors (AID 1347158); also: top concentration of the series differs between compounds
# Procedure, shortened: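 Percent infection is the share of Hoechst-identified Vero nuclei with mCherry signal above 450 RFU (3 SD over negative controls). Cells were infected with recombinant ZIKV-mCherry at MOI 1 after compound addition and imaged 48–72 h later.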
# [8] = test system: Zika virus NS2B-NS3 protease (linked construct); test: 384 well plate NINDS Rhodamine confirmatory qHTS for Zika virus inhibitors (AID 1347164);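 also: fluorescence from protease cleavage of Ac-LKRR-rhodamine 110 substrate; potency is read from the fitted curve at half-maximal effect; nearly all actives have a fitted effect of over 65% in size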
# Procedure, shortened: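 Enzyme (final 5/30/60 nM) + cpd (DMSO), ~15 min; add Ac-LKRR-Rd 10 microM final; 25 min RT, dark; FI ex 485/em 538; normalized to no-enzyme, no-inhibitor ctrls; aprotinin intraplate ctrl.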
# [9] = test system: Zika virus NS2B-NS3 protease (unlinked complex); test: Confirmatory screen GU AMC qHTS for Zika virus inhibitors (AID 1347153); also: nearly all actives have a fitted effect of over 70% in size
# Procedure, shortened: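 Noncovalent NS2B hydrophilic domain/NS3 protease complex (25 nM) in 10 mM Tris-HCl pH 8.0, 0.01% Tween 20 was preincubated 15 min at room temperature with compounds. Then 10 µM AMC substrate (Km 18.3 µM) was added; fluorescence was read over 15 min and fitted to a 4-parameter Hill equation.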
# [10] = Vero cells viability qHTS for Zika virus inhibitors (AID 1347167)
# Procedure, shortened: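 qHTS titration; 24-48 h compound exposure, 37 degrees C/5% CO2; DMEM, 4% FBS; CellTiter Glo ATP luminescence.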
smiles,measurement,setting,value
Cc1cc(=O)c2c(O)c3c(O)cc(O)c4c5c(O)cc(O)c6c(O)c7c(=O)cc(C)c8c1c2c(c34)c(c65)c78,Potency,Furin (Homo sapiens),inactive
same,Potency,[1],inactive
same,Potency,[2],inactive
same,Potency,[3],inactive
same,Potency,[4],inactive
same,Potency,[5],inactive
N#Cc1ccc(OCC2CN(Cc3c[nH]c4ccccc34)C(=O)c3c(ccnc3-c3ccc(OCC(=O)O)cc3)O2)cc1 (stereo not given),Potency,Furin (Homo sapiens),inactive
same,Potency,[6],inactive
same,Potency,[7],inactive
same,Potency,[8],39.8 µM (active)
same,Potency,[4],inactive
N#Cc1ccccc1S(=O)(=O)N[C@H]1CO[C@H]2[C@@H]1OC[C@H]2OC(=O)Nc1ccc(Oc2ccccc2)cc1,Potency,Furin (Homo sapiens),inactive
same,Potency,[6],inactive
same,Potency,[9],inactive
same,Potency,[4],7.39 µM (active)
Cc1ccc2c(=O)c3ccccc3n(CCCN)c2c1C,Potency,Furin (Homo sapiens),24.1 µM (active)
same,Potency,[9],inactive
same,Potency,[1],21.2 µM (active)
same,Potency,[10],inactive
same,Potency,[5],inactive
N#Cc1ccc(OCC2CN(Cc3cccc(C(F)(F)F)c3)C(=O)c3c(ccnc3-c3ccc(OCC(=O)O)cc3)O2)cc1 (stereo not given),Potency,Furin (Homo sapiens),inactive
same,Potency,[6],inactive
same,Potency,[7],inactive
same,Potency,[8],39.8 µM (active)
same,Potency,[4],inactive

# Source: PubChem BioAssay (NCATS)
